Compound activity from PubChem BioAssay.
Sampled rows, rich in hits. Any-hit rate of the full collection: about 2.5%.
MEKK2mut PB1 HTS: signal of MEK5 binding to mutant human MEKK2 PB1 domain; bead flow cytometry, Alexa488-MEK5 binding to MEKK2 mutant; percent response, % at 10 µM; 290,000 tested, 0.35% active; AID 1530; in the data active = percent response above about 24%, passing the limit was not always enough
MEKK2wt PB1 HTS: raises or lowers MEK5 binding to wildtype human MEKK2 PB1 domain. Q9Y2U5. bead flow cytometry, Alexa488-MEK5 binding to MEKK2 WT; actives lie on both sides. binding response (% of control), % at 10 µM. 290,000 tested, 1.1% active; in the data active = binding response below about 67% or above about 130%
GRK2 aptamer HTS: inhibitors of human GRK2 displacing RNA aptamer. P25098. bead flow cytometry, FAM-aptamer displacement from GRK2. inhibition of aptamer binding, % at 10 µM. 330,000 tested, 0.59% active. AID 488847;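 active = inhibition of aptamer binding above 40%, roughly 3 SD of noise, on plates passing a quality check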;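 note: median bead fluorescence of bound FAM aptamer so fluorescent compounds give negative values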
Target sequence (P25098 whole entry, looked up): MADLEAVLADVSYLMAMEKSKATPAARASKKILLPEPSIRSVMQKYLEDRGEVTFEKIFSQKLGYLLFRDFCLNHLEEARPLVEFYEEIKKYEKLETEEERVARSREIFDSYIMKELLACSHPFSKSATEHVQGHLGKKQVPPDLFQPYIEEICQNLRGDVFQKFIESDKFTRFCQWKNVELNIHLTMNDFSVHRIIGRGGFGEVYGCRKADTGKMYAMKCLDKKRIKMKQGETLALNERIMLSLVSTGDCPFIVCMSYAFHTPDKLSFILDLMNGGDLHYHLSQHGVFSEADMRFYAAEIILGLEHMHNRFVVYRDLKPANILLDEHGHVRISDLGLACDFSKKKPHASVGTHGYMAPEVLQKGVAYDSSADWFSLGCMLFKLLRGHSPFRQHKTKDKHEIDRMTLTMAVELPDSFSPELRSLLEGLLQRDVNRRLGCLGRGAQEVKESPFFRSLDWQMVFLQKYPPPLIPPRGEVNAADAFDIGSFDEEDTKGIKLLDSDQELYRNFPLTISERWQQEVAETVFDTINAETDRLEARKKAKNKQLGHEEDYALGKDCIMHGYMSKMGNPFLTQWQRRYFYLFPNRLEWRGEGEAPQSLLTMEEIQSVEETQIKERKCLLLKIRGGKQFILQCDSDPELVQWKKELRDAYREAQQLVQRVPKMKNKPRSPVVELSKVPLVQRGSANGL
MEKK3 PB1 HTS: MEKK3-MEK5 PB1 interaction, increase or decrease. Q99759. bead-based flow cytometry, Alexa488-MEK5 binding to MEKK3; actives lie on both sides; 0 = blocked by unlabeled MEK5, 100 = vehicle. binding response (% of control), % at 10 µM. 290,000 tested, 1.4% active;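 active = binding response more than 3 SD above or below the average of its plate-row segment, actives on both sides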;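 note: Alexa488 bead fluorescence after subtracting the streptavidin-only scavenger bead signal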
MEKK2wt confirm: raises or lowers MEK5 binding to wildtype human MEKK2, retest; shares compounds with MEKK3 PB1 HTS; bead flow cytometry, Alexa488-MEK5 binding to MEKK2 WT; actives lie on both sides; binding response (% of control), % at 10 µM; 5,900 tested, 2.4% active; in the data active = binding response below about 16% or above about 210%; inactive = in between
MEKK2mut confirm: signal of MEK5 binding to mutant human MEKK2, retest | shares compounds with MEKK3 PB1 HTS | bead flow cytometry, Alexa488-MEK5 binding to MEKK2 mutant | percent response, % at 10 µM | 5,900 tested, 2% active; in the data active = percent response mostly above about 71%, no sharp cut-off; inactive = mostly below about 38%;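 note: higher means compound restores mutant binding toward wildtype level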
MEKK3 confirm: confirmation of inhibitors of MEK5 binding to human MEKK3 | shares compounds with MEKK3 PB1 HTS | bead flow cytometry, Alexa488-MEK5 binding to MEKK3; stronger effect = lower value | binding response (% of control), % at 10 µM | 5,900 tested, 1.8% active | AID 1894;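 active = binding response below 72% of control, or above a set upper limit, though filed actives all read lower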;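 note: 100% = DMSO only wells and 0% = binding blocked by excess unlabeled MEK5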
* = called active by the depositor; · = no result given; [ ] = dose if it differs, or a comment.

SMILES	MEKK2mut PB1 HTS	MEKK2wt PB1 HTS	GRK2 aptamer HTS	MEKK3 PB1 HTS	MEKK2wt confirm	MEKK2mut confirm	MEKK3 confirm
O=C(Nc1cccc(F)c1)C1CCN(C(=O)c2ccc(Br)cc2)CC1	-4.0	94.0	0.0	93.0	·	·	·
Fc1cnc(N2CCOCC2)nc1N1CCOCC1	0.0	99.0	0.0	100.0	·	·	·
NC(=O)CSc1nnc(-c2cc3ccccc3o2)n1Cc1ccccc1	9.0	119.0	1.0	124.0*	98.0	3.0	104.0
COC(=O)CNC(=O)Cn1ccc2ccccc2c1=O	3.0	107.0	1.0	109.0	·	·	·
OCCC#Cc1ccc(CN2CCN(C3CCCCC3)C(CCO)C2)cc1 (stereo not drawn)	10.0	107.0	0.0	105.0	·	·	·
COc1ccc(OCC(=O)Nc2ccc3c(c2)nc(CN2CCCC2)n3C)cc1	4.0	102.0	0.0	98.0	·	·	·
CC(C)Oc1ccc(N2CC(C(=O)NC3=NCCS3)CC2=O)cc1 (stereo not drawn)	-6.0	92.0	0.0	95.0	·	·	·
COc1cc2oc(=O)ccc2cc1[C@H](O)[C@@H](O)C(C)(C)O	·	·	0.0	·	·	·	·
CCCn1cc(CN2CCC(Oc3ccc(C(=O)N4CCCC4)cc3)CC2)c(C)n1	3.0	103.0	0.0	103.0	·	·	·
O=C(NCCCN1CCCCC1)c1ccc2c(=O)n(CCc3ccccc3)c(=O)[nH]c2c1	·	·	0.0	·	·	·	·
CCOC(=O)C1=C(C)NC(=O)C1CC(=O)Nc1ccccc1 (stereo not drawn)	6.0	115.0	2.0	125.0*	102.0	2.0	99.0
CC(C)c1nnc(NC(=O)C2CCCN2C(=O)Nc2ccccc2F)s1 (stereo not drawn)	7.0	129.0	3.0	151.0*	100.0	-3.0	100.0
Cn1c(=O)c2c(SCCN3CCOCC3)nc(C3CCCC3)nc2n(C)c1=O	-4.0	74.0	0.0	58.0*[inhibitor]	104.0	-2.0	99.0
Cc1ccc(NC(=O)CCNS(=O)(=O)c2ccc3[nH]c(=O)oc3c2)cc1N(C)C	8.0	102.0	2.0	103.0	·	·	·
CC(=O)C1=C(C)NC(=O)CC1c1ccc(F)cc1 (stereo not drawn)	-1.0	97.0	0.0	100.0	·	·	·
FC(F)(F)c1cc(-c2ccccc2)nc(NCc2cccnc2)n1	-10.0	-1.0*[inhibitor]	1.0	1.0*[inhibitor]	97.0	-7.0	99.0
CC(=O)c1ccc(NS(=O)(=O)c2ccc3c(c2)CCC(=O)N3)cc1	·	·	4.0	·	·	·	·
Cc1onc(-c2ccccc2)c1C(=O)NC(=S)NNC(=O)c1cccnc1	0.0	102.0	0.0	104.0	·	·	·
Cc1ccc(-c2nn3c(C)nnc3s2)cc1NCc1c(F)cccc1Cl	-42.0	50.0*[inhibitor]	3.0	50.0*[inhibitor]	91.0	-13.0	97.0
Fc1ccccc1/C=C/c1ccc2ccccc2n1	5.0	108.0	1.0	130.0*	101.0	-4.0	99.0
CCn1c(=N)n(CC(=O)c2ccc(Cl)c(Cl)c2)c2ccccc21	14.0	125.0	0.0	109.0	·	·	·
CCN(CC(=O)Nc1ccc(OC)cc1)C(=O)c1ccc(N2C(=O)CCC2=O)cc1	·	·	3.0	·	·	·	·
O=C(O)c1ccc(CN2C(=O)CSC2=S)cc1	5.0	119.0	0.0	124.0*	98.0	-4.0	98.0
COc1ccc(/C=N/Nc2cc(C)nc3ccc(OC)cc23)c(OC)c1	180.0*	389.0*	0.0	114.0	282.0*	141.0*	118.0
NS(=O)(=O)c1cc(C(=O)OCC(=O)Nc2ccc3c(c2)OCO3)ccc1Cl	·	·	1.0	·	·	·	·
SMILES	MEKK2mut PB1 HTS	MEKK2wt PB1 HTS	GRK2 aptamer HTS	MEKK3 PB1 HTS	MEKK2wt confirm	MEKK2mut confirm	MEKK3 confirm
COCCNC(=S)N(CCc1c(C)[nH]c2ccc(Cl)cc12)Cc1cccnc1	24.0*	124.0	0.0	107.0	115.0	1.0	100.0
O=C(NC(=S)Nc1ccc(N2CCOCC2)cc1)c1cccc([N+](=O)[O-])c1	-2.0	98.0	0.0	102.0	·	·	·
COc1ccc(C(CCN2CCN(c3ccccc3)CC2)c2c(O)cc(OC)cc2OC)cc1 (stereo not drawn)	8.0	135.0*	0.0	98.0	140.0	20.0	107.0
CC(=O)NCCOc1cccc2ccccc12	3.0	106.0	1.0	100.0	·	·	·
CC(C)NC(=O)Nc1cccc2c1O[C@H](CN(C)S(C)(=O)=O)[C@@H](C)CN([C@H](C)CO)C2=O	·	·	2.0	·	·	·	·
CCCCN(C(=O)COC(=O)c1ccccc1)c1c(N)n(CCC)c(=O)[nH]c1=O	·	·	0.0	·	·	·	·
Cn1c(=O)c2c(ncn2CC(=O)N2CCN(C(=O)c3ccco3)CC2)n(C)c1=O	-9.0	50.0*[inhibitor]	17.0	85.0	107.0	8.0	109.0
COCCCN=CC1=C(O)CC(C)(C)CC1=O	3.0	101.0	2.0	102.0	·	·	·
Cc1ccc(S(=O)(=O)NC(Cc2ccccc2)C(=O)O)cc1 (stereo not drawn)	-27.0	-3.0*[inhibitor]	1.0	1.0*[inhibitor]	91.0	-6.0	96.0
COC(=O)Cn1c(=NC(=O)c2ccc(Cl)s2)sc2cc(F)ccc21	0.0	102.0	2.0	134.0*	99.0	-1.0	98.0
COC(=O)[C@]1(C)N[C@H](CN(C)S(=O)(=O)c2ccc(OC(F)(F)F)cc2)[C@@H]2C(=O)N(Cc3ccccc3)C(=O)[C@@H]21	·	·	0.0	·	·	·	·
O=C(N/N=C/C=C/c1ccccc1[N+](=O)[O-])c1cc(-c2cccnc2)nc2ccccc12	-2.0	90.0	6.0	65.0*[inhibitor]	103.0	3.0	106.0
O=C(O)c1ccc(N2C(=O)CSC2=S)cc1	·	·	16.0	·	·	·	·
CCc1ccc(C2=NNC(=Nc3cccc(S(=O)(=O)N(C)C)c3)SC2)cc1	0.0	104.0	4.0	128.0*	101.0	-2.0	103.0
Cc1onc(-c2ccccc2)c1C(=O)NC(=S)NNC(=O)c1ccncc1	1.0	107.0	74.0*	131.0*	105.0	-2.0	100.0
O=C(CN1CCC(O)(c2cccc(F)c2)CC1)NCCc1c[nH]c2ccccc12	46.0	178.0*	0.0	124.0	129.0	22.0	108.0
CCOc1ncccc1C(=O)OCC(=O)NCc1ccc(C(=O)OC)cc1	·	·	1.0	·	·	·	·
OC(CN1CCCCC1)Cn1c2ccc(Cl)cc2c2cc(Cl)ccc21 (stereo not drawn)	48.0*	203.0*	0.0	106.0	202.0	63.0	112.0
